# High-throughput results: PubChem, National Center for Advancing Translational Sciences (NCATS)
# POLH inh = inhibitors of human DNA polymerase eta. Q9Y253. Potency, µM (titrated, usually from 114 µM), without a hit: top-dose activity change, negative = inhibition, most hits filed as inhibitors. recombinant Pol eta, fluorescent DNA replication assay. 390,000 compounds, 1.2% hits; also: % is scaled to controls: 0 for no effect and ±100 for the full control effect
#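 Pol eta at 10 nM preincubated with compounds 15 min at room temperature; reaction started with fluorescent substrate (50 nM final) and read kinetically at 0 and 10 min.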
# POLI inh = DNA polymerase iota (human) inhibition; Q9UNA4; 390,000 compounds, 1% hits; Potency, µM (series often up to 115 µM), for the others: at the top dose activity, negative = inhibition, most hits filed as inhibitors; Pol iota fluorescent replication assay, 10 min
#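 Pol iota at 10 nM preincubated 15 min with compounds at room temperature; reaction started with fluorescent substrate, 50 nM final. Fluorescence read kinetically at 0 and 10 min; buffer-only wells as negative control.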
# Pol kappa inh = blocks human DNA polymerase kappa activity | 400,000 compounds, 0.53% hits | purified Pol kappa, fluorescent DNA synthesis assay, 10 min | Q9UBT6 | Potency, µM (titrated, usually from 107 µM), for the others: at the highest dose activity, negative = inhibition, most hits filed as inhibitors; also: % is scaled to controls: 0 for no effect and ±100 for the full control effect
#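 Fluorescent qHTS in 1536-well format: enzyme (10 nM) and compound sat 15 min at room temperature before 50 nM substrate (final) was added. Signal taken at 0 and 10 min; no-enzyme buffer wells were negative controls.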
# POLB inh = DNA polymerase beta (human) inhibition; Pol beta primer extension/strand displacement, fluorescence kinetic; 340,000 compounds, 1.3% hits; AID 485314; Potency, µM (titrated, usually from 114 µM), without a hit: top-dose activity change, negative = inhibition, actives largely listed as inhibitors; also: % is scaled to controls: 0 for no effect and ±100 for the full control effect
#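 Pol beta (10 nM) and compounds were preincubated 15 min at room temperature, then 50 nM substrate (final) started primer extension/strand displacement. Reads were taken at 0 and 10 min; concentration-response data were fitted to a four-parameter Hill equation.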
# WRN helicase inh = WRN helicase (human) inhibition; 360,000 compounds, 0.46% hits; WRN helicase unwinding, fluorescent forked duplex, kinetic; Q14191; Potency, µM (top dose mostly 114 µM), for the others: at the top dose activity change, negative = inhibition, actives largely listed as inhibitors; also: % is scaled to controls: 0 for no effect and ±100 for the full control effect; nearly all actives have a fitted effect of over 55% in size
#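 Kinetic red-fluorescence monitoring (525/598 nm) tracks WRN helicase activity after 100 nM fluorophore-quencher forked duplex and 2 mM ATP are added to 20 nM enzyme pretreated 15 min at room temperature with compound.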
# FEN1 inhibitor = human FEN1 inhibition; P39748; 390,000 compounds, 0.35% hits; Potency, µM (doses to about 114 µM), for the others: at the highest dose activity change, negative = inhibition, usual class: inhibitors; AID 588795; Recombinant FEN1 flap cleavage, fluorescence, 15 min; also: % is scaled to controls: 0 for no effect and ±100 for the full control effect; nearly all actives have a fitted effect of over 65% in size
# Target sequence (P39748 whole entry, looked up): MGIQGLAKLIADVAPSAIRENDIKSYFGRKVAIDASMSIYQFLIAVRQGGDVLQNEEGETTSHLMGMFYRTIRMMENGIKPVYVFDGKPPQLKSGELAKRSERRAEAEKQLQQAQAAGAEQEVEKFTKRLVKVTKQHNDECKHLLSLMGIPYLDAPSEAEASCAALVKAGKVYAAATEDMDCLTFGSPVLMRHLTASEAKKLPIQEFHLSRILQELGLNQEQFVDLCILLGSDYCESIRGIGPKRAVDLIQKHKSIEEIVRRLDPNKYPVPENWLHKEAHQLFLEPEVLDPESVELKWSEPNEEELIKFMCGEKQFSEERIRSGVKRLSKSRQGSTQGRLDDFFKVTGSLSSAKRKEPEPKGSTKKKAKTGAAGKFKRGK
#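 FEN1 at 10 nM, compound pretreatment for 15 min (room temperature), 50 nM final substrate to initiate; endpoint reads at 0 and 15 min; DMSO-only plates used as vehicle background.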
# * = called active by the depositor; ? = inconclusive; nt = no result given; [ ] = another dose, or the depositor's remark. Sampled rows, rich in hits. Any-hit rate of the full collection: about 2.4%. Calls follow the shape of the dose curve; as a rule, active = well fitted curve in the direction sought with a large enough effect; inconclusive = small, poorly fitted or top-dose-only effect, or another doubt; inactive = no such curve, though single readings can be large; an effect the other way counts as inactive or inconclusive. Potency is read from the fitted curve at half-maximal effect.
SMILES,POLH inh,POLI inh,Pol kappa inh,POLB inh,WRN helicase inh,FEN1 inhibitor
CCC(C)n1c(NC(=O)c2ccccc2)c(C#N)c2nc3ccccc3nc21 (stereo unspecified),50µM*,3.2µM*,?,40µM*,-26%,?
Cc1ccccc1NC(=O)CN1C(=O)S/C(=C\c2ccc(-c3cccc(C(=O)O)c3C)o2)C1=O,?,?,?,35µM*,-11%[57.1 µM],-13%
CC(=O)Nc1cccc(C(=O)OCC(=O)NC(=O)C2CCCCC2)c1,nt,44%,8%,nt,nt,-3%
O=C(N/N=C/c1ccc([N+](=O)[O-])o1)c1ccc2c(c1)OCO2,-7%,?,-21%,40µM*,-14%,-9%
O=C(Nc1ccc(C2=NCCN2)cc1)c1ccc(C(=O)Nc2ccc(C3=NCCN3)cc2)c(Cl)c1,-16%,?,?,0.89µM*,?,50µM*
C#CCOCCOCCOCCNc1nc(N2CCN(C(=O)CCCCCCCCCCNC(=O)[C@H](CO)n3cc(CCCSC)nn3)CC2)nc(N2CCN(C(=O)CCCCCCCCCCNC(=O)[C@H](CCCN=C(N)N)n3cc(C[C@@H](C)CC)nn3)CC2)n1,?,?,-16%,nt,?,22µM*
O=C(O)c1ccc(Cl)c(NC(=S)NC(=O)c2cccc(COc3ccccc3)c2)c1,45µM*,78%,5%,25µM*,-15%[11.6 µM],-25%
CCN(C(=O)COC(=O)c1cc2c(s1)CCCC2)c1c(N)n(Cc2ccccc2)c(=O)[nH]c1=O,?,45µM*,-33%,nt,-17%,28%
COc1ccc(S(=O)(=O)NCCc2csc(-c3cccc(F)c3)n2)cc1OC,-19%,-10%,-11%[60.1 µM],18%,nt,-12%
CN=CC1=C(O)c2ccccc2C1=O,-8%,-12%,1%,30%,0%,-3%
CCOc1ccc2[nH]c(C(=O)N/N=C/c3cc(OC)c(OC)c(OC)c3)cc2c1,?,-15%,-30%,13µM*,4%,-2%
CCOC(=O)CN1C(=O)S/C(=C/c2cccc([N+](=O)[O-])c2O)C1=O,-13%,4%,-4%,-23%,-2%[57.1 µM],2%
Cc1ccc(C2NC(c3ccc4c(c3)OCO4)=CC(c3cc(Br)ccc3O)N2)cc1 (stereo unspecified),nt,?,-2%,nt,nt,5%
CCNc1ncc2nc(CCc3ccccc3)c(=O)n(C)c2n1,nt,nt,2%[60.1 µM],nt,nt,nt
Cc1ccc2nc(-c3ccsc3)c(Nc3ccc(Cl)cc3)n2c1,-6%,-2%,-19%,-11%,nt,-7%
COc1ccc(C(=O)/C(=C\c2ccco2)N2C=CC=CC2=C(C#N)C#N)cc1,?,?,-3%,-3%,?,0%
CCOC(=O)N1CCC(NC(=O)c2cn(-c3ccc(OC)cc3)c(=O)c3ccccc23)CC1,0%,7%,-5%,-1%,5%,-6%
Cc1cc(C(=O)CSc2nnc(-c3ccccc3)n2-c2ccccc2)c(C)n1-c1ncn[nH]1,20µM*,?,?,40µM*,?,-33%
COc1c(O)cc2oc(-c3ccc(O)cc3)cc(=O)c2c1O,-8%,-7%,?,?,-11%,-7%
COc1cccc(OC)c1-c1cc(CCCc2cc(-c3c(OC)cccc3OC)nc3ccccc23)c2ccccc2n1,nt,?,2%,nt,nt,?
Cc1c(Br)ccc(NC(=O)Cn2nc(-c3cccs3)ccc2=O)c1C,-25%,50µM*,-9%,18µM*,0%[11.6 µM],-13%
NC(=O)c1cc(NC(=O)c2cc(Br)c(Br)s2)cc(C(N)=O)c1,-3%,5%,-22%,40µM*,-23%,?
COc1cccc(/C=C2/NC(=O)N(CC(=O)Nc3ccc(C)cc3)C2=O)c1OCc1cccc(C(=O)O)c1,?,?,79µM*,50µM*,?,?
Cc1nonc1C(=O)N/N=C/c1ccc(O)c(O)c1,-20%,-11%,-7%,-16%,4%,2%
